# Source: PubChem
# Hits are enriched below; roughly 21% of the tested compounds scored in any of these assays.
# Cycloheximide cs: Cycloheximide Counterscreen for Small Molecule Inhibitors of Shiga Toxin | cell reporter, cycloheximide protein synthesis inhibition counterscreen | 300,000 compounds, 12% hits | max response, %; in the data active = max response mostly above about 13%, no sharp cut-off; inactive = mostly below about 14%; also: read at 38.3 µM for the half of the compounds with a filed dose; 0% is about no effect
# Pf growth 96h: Primary qHTS for delayed death inhibitors of the malarial parasite plastid, 96 hour incubation; P. falciparum luciferase reporter growth, 96 h; Potency, µM (highest dose often 28.7 µM), for the others: top-dose activity change, negative = inhibition, actives largely listed as inhibitors; 320,000 compounds, 6.9% hits; also: potency is read from the fitted curve at half-maximal effect; % is scaled to controls: 0 for no effect and ±100 for the full control effect
#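 Two parasite generations (96 h, 37 C, 5% CO2) of compound exposure in infected erythrocytes (0.05% parasitemia, 2% hematocrit). Luciferase-reporter P. falciparum; decreased luminescence indicates inhibited growth, aimed at apicoplast-acting delayed death.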
# Shiga toxin inh: A qHTS for Small Molecule Inhibitors of Shiga Toxin; Vero cells, Shiga toxin protein synthesis inhibition reporter; inhibition, % at 38.7 µM; 290,000 compounds, 9.2% hits; AID 2315, 2010; in the data active = inhibition mostly above about 28%, no sharp cut-off; inactive = mostly below about 43%; also: 0% is about no effect
# Sm TGR block: qHTS Assay for the Inhibitors of Schistosoma Mansoni Peroxiredoxins. purified TGR, DTNB reduction, TNB absorbance 405 nm. 360,000 compounds, 3% hits. Schistosoma mansoni thioredoxin glutathione reductase (TGR), Q962Y6. Potency, µM (series often up to 114 µM), for inactives: at the top dose activity change, negative = inhibition, actives largely listed as inhibitors; also: potency is read from the fitted curve at half-maximal effect; % is scaled to controls: 0 for no effect and ±100 for the full control effect; nearly all actives have a fitted effect of over 60% in size
#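 Kinetic colorimetric format: TGR-catalysed, NADPH-driven DTNB reduction monitored via TNB absorbance. Enzyme dispensed at 20 nM; compound exposure 15 min at room temperature before reaction start.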
# NS1 inh: qHTS Assay for Inhibitors of Influenza NS1 Protein Function; Potency, µM (top dose mostly 46.1 µM), inactives show at the top dose activity, positive = more growth; 270,000 compounds, 0.4% hits; AID 2326, 2010; calls by dose curve; also: potency is read from the fitted curve at half-maximal effect; actives are rising curves; nearly all actives have a fitted effect of over 50% in size
#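 OD600 was taken as the measure of yeast growth restored by compound in an NS1-expressing S. cerevisiae strain. Cells had been washed out of glucose medium and diluted 1:100 into galactose -URA medium, pH 6.0.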
# Pf growth 48h: Primary qHTS for delayed death inhibitors of the malarial parasite plastid, 48 hour incubation; P. falciparum luciferase growth in erythrocytes, 48 h; Potency, µM (series often up to 28.7 µM), for inactives: top-dose activity change, negative = inhibition, hits mostly inhibitors; 310,000 compounds, 5.9% hits; also: potency is read from the fitted curve at half-maximal effect; % is scaled to controls: 0 for no effect and ±100 for the full control effect
#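 A one-generation exposure of luciferase-tagged malaria parasites in RPMI 1640/Albumax erythrocyte culture, 37 C and 5% CO2. Inhibition is inferred from decreased luminescence after adding detection reagent.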
# * = called active by the depositor; ? = inconclusive; · = no result given; [ ] = remark or other dose. Unless noted, calls follow the shape of the dose curve; as a rule, active = well fitted curve in the direction sought with a large enough effect; inconclusive = small, poorly fitted or top-dose-only effect, or another doubt; inactive = no such curve, though single readings can be large; an effect the other way counts as inactive or inconclusive.
SMILES,Cycloheximide cs,Pf growth 96h,Shiga toxin inh,Sm TGR block,NS1 inh,Pf growth 48h
O=C(Nc1ccc(N2CCOCC2)c2nonc12)C1CCCC1,18.3*,·,37.0,-6.0%,7.3%,-2.5%
CCN(C(=O)Cn1cc(C(=O)c2ccc(F)cc2)c(=O)c2ccc(C)nc21)c1cccc(C)c1,·,·,·,0.6%,·,·
Cc1ccc2nc(N3CCC(C(=O)N4CCC5(CC4)OCCO5)CC3)sc2c1,40.1*,13.5%,79.3*,2.7%,-22.9%,35.9%
COc1ccc(C2C(=O)N(CCc3ccccc3)CC(=O)N2C2CCCCC2)cc1 (stereo not drawn),16.3,5.22µM*,-3.1,-4.9%,-7.1%,·
COc1ccc(CCNC(=O)Nc2cccc([N+](=O)[O-])c2)cc1,-3.2,13.1µM*,10.3,11.0%,·,16.7%
CCC(CO)Oc1cc(NC(=O)c2ccccc2)c2ncn(C(C)C)c2c1 (stereo not drawn),·,?,·,-14.4%,·,?
CN(C)S(=O)(=O)c1cccc(NC(=O)CSc2nc3ccccc3n2-c2ccccc2)c1,5.8,?,-6.5,-6.3%,-15.6%,?
CCCNC(=O)Cn1c(=O)/c(=C\c2ccc(-c3cccc([N+](=O)[O-])c3)o2)s/c1=C\C(=O)C(C)(C)C,-1.1,1.31µM*,8.3,-17.6%,5.6%,1.65µM*
CCn1cc(/C=N\NC(=O)c2c[nH]c3ccccc23)c(C)n1,42.4,-17.9%,73.8*,-6.4%,15.8%,14.4%
CSc1ccc(CN(C)C(=O)CNC(=O)c2ccc3c(c2)OCO3)cc1,·,8.28µM*,·,2.2%,·,4.15µM*
N#Cc1c(N2CCCC2)nc(N)c2c(N)nc(N3CCCC3)cc12,31.2*,?,47.3*,10.3%,-39.6%,?
C/C(N)=C(/C#N)C(=O)CSc1nnc(Nc2cccc(C)c2)s1,30.9*,?,67.1*,3.8%,-1.1%,44.0%
Cc1cc(C(=O)NN)c2cc(Br)ccc2n1,9.8,?,5.2,4.8%,6.6%,·
CCOC(=O)c1sc(NC(=O)CSc2n[nH]c(-c3ccc(Cl)cc3Cl)n2)c(C#N)c1C,-2.4,?,-13.6,-3.6%,18.3%,18.4%
O=C(/C=C/c1ccc[nH]1)c1ccccc1,36.6*,90.5%,68.1*,56.9%,·,101.9%
CCCc1ccccc1OCCNC(C)=O,-2.0,8.28µM*,-3.6,4.5%,4.8%,-15.8%
CCC(C)n1c(SCc2ccccc2)nc2ccsc2c1=O (stereo not drawn),-3.9,4.15µM*,5.9,-5.9%,-22.8%,?
COc1ccc(C)cc1S(=O)(=O)N(CC(=O)NCc1ccc(Cl)cc1)Cc1ccccc1,-2.8,11.7µM*,-15.4,2.0%,9.8%,·
CC(=O)N1CCC(=NNc2ccnc3cc(Cl)ccc23)CC1,-1.5,2.62µM*,-17.4,?,·,1.85µM*
Cc1nc(-c2ccccc2)sc1C(=O)NN,-8.4,34.1%,-9.8,0.2%,·,117.7%
N/C(=N\OC(=O)Cc1ccccc1)c1ccc(Br)cc1,53.2*,9.1%,104.0*,9.0%,-13.6%,41.9%
CCCn1nc2cc(C(=O)NCCc3cccs3)ccc2c1OCC,28.5*,37.9%,73.4*,-7.9%,-5.4%,8.8%
COCCNC(=O)CSc1nc2ccccc2nc1Cc1ccc(C)cc1,·,·,·,6.6%,·,·
CCOc1ccc(NC(=O)Cc2ccccc2)cc1,93.0*,0.2%,103.8*,-2.4%,-8.6%,155.0%
CCSC1=C(C#N)C(c2ccc(Cl)cc2)C2=C(CCCC2=O)N1 (stereo not drawn),-6.0,191.5%,-5.5,-5.8%,-33.4%,?
SMILES,Cycloheximide cs,Pf growth 96h,Shiga toxin inh,Sm TGR block,NS1 inh,Pf growth 48h
Cn1c(-c2ccc3c(c2)OCO3)cc(=O)c2ccccc21,-2.9,11.1%,-7.2,-3.4%,0.1%,?
O=C(O)/C=C/C(=O)c1ccc2c(c1)CCc1ccccc1-2,·,20.8%,·,0.562µM*,·,10.9%
COc1cc(/C=N/NC(=O)CCc2c(C)n[nH]c2C)ccc1O,-2.2,15.8%,-6.0,2.2%,10.7%,·
COc1ccc(N2CCN(C(=O)CCS(=O)(=O)c3cccc4nsnc34)CC2)cc1,11.4,-9.8%,5.2,?,9.4%,-25.3%
COc1ccc(N2CCN(C(=O)c3ccc4c(c3)N(Cc3ccc(F)cc3)C(=O)c3ccccc3S4=O)CC2)cc1 (stereo not drawn),·,·,·,5.4%,·,·
CC(=O)OCC(OC(C)=O)C(OC(C)=O)C(OC(C)=O)C(=O)Nc1ccccc1 (stereo not drawn),-4.8,8.1%,6.3,·,3.2%,7.7%
Cc1coc2cc3oc(=O)ccc3cc12,-1.0,43.7%,-5.7,1.0%,3.0%,61.3%
CC(c1ccccc1)N1CCn2c(nc3cc(NC(=O)c4cccs4)ccc32)C1 (stereo not drawn),21.4*,·,26.3,?,-56.4%,?
Cc1ccc(-c2ccc(=O)n(CC(=O)Nc3ccc(F)c(Cl)c3)n2)cc1C,·,·,·,6.0%,·,·
CC/C(Cc1ccccc1)=N/NC(=O)c1cccc(Br)c1,16.1,12.3%,46.5*,-5.1%,0.8%,6.1%
CCOC(=O)c1ccc(CC(=O)c2oc3cc(O)ccc3c2C)o1,-1.8,?,-2.6,28.2µM*,-54.1%,?
O=C(NC1CCCCC1)c1ccc(Cn2cc(Br)cn2)o1,0.8,-3.1%,-9.6,44.7µM*,-45.4%,·
CCN(CC(=O)Nc1cc(Cl)ccc1C)C(=O)c1ccc(N2CCCC2=O)cc1,·,-20.5%,·,-5.1%,·,-11.5%
COC(=O)c1cccc(Nc2nc(-c3ccncc3)nc3ccccc23)c1,-1.8,?,-7.2,6.3%,1.4%,1.85µM*
O=C(O)CCn1cc(C=C2C(=O)NC(=S)NC2=O)c(-c2ccccc2)n1,1.5,-17.5%,12.7,79.4µM*,12.9%,4.6%
CN(CC(=O)Nc1ccccc1Br)C(=O)c1ccccc1Cc1ccccc1,·,-26.3%,·,-3.7%,·,?
CCOC(=O)N1CCC(NC(=O)Cn2cc3c(n2)CCC(C)C3)CC1 (stereo not drawn),-1.9,48.0%,9.3,-1.0%,0.0%,-7.6%
COc1ccc(OC)c(NC(=O)C2CCCN(S(=O)(=O)c3ccc4[nH]c(=O)ccc4c3)C2)c1 (stereo not drawn),·,·,·,-0.4%,·,·
COc1ccc(OC)c(C2C(C(=O)c3ccc(C)o3)=C(O)C(=O)N2CCN2CCOCC2)c1 (stereo not drawn),1.0,?,0.8,?,8.0%,-23.3%
O=C(/C=C/c1ccccc1[N+](=O)[O-])c1ccc(F)cc1,13.7,-3.2%[5.75 µM],29.3,·,6.4%,?
COc1ccc2c(c1)c1c(c(=O)n(-c3cccc(Cl)c3)c(=O)n1CC(=O)NCC1CCCO1)n2C (stereo not drawn),·,·,·,3.2%,·,·
